# Reference: ChEMBL document CHEMBL3988442, “University of Dundee, Small-Polar-MMV Screening Library” (2021)
# Out of some 69,000 compounds screened, about 1,000 (1.4%) showed an effect of 50% or more. The entries come from a sample that favours strong results as a whole.
# Tested on: Leishmania donovani
# Assay: Leishmania intramacrophage assay
# Type: functional, organism-based
# Set-up: scale not given: in the data most compounds retested in dose-response had high values
structure (smiles),measurement,setting,value
Cc1nn(C)c(C)c1CN(C(=O)c1cc(Cl)c[nH]c1=O)C(C)C,Percent Effect,"30.3 µM, […]",14.01%
Cc1ncc2c(n1)CCCC2NC(=O)c1ccc(Cn2cccn2)cc1 (configuration not stated),Percent Effect,"30.3 µM, […]",26.01%
Cc1nn(CC(F)F)c2c1c(C(F)F)cc(=O)n2CC(=O)O,Percent Effect,"30.3 µM, […]",-4.895%
CCCn1nc(C)c2c(C(F)F)cc(=O)n(CC(=O)O)c21,Percent Effect,"30.3 µM, […]",18.18%
COC(=O)Cn1c(=O)cc(C(F)F)c2c(C)nn(CC(F)F)c21,Percent Effect,"30.3 µM, […]",51.48%
CC1(C)CN(C(CNS(C)(=O)=O)c2ccc(Cl)cc2)CCO1 (configuration not stated),Percent Effect,"30.3 µM, […]",30.45%
O=C(Cc1ccc(F)cc1)N1CCn2c(Cn3cncn3)cnc2C1,Percent Effect,"30.3 µM, […]",5.226%
CCc1nc2n(n1)CC(NCc1nc(-c3ccccn3)no1)CC2 (configuration not stated),Percent Effect,30 µM,-15.89%
Cc1noc(C)c1CC(=O)N1CCCC(Cn2ccnc2C)C1 (configuration not stated),Percent Effect,"30.3 µM, […]",14.7%
CC(=O)N1CC(C(=O)N2CCCC(Cn3ccnc3C)C2)C1 (configuration not stated),Percent Effect,"30.3 µM, […]",46.71%
Cc1nccn1CC1CCCN(C(=O)Cc2ccsc2)C1 (configuration not stated),Percent Effect,"30.3 µM, […]",72.54%
COc1ccc(CN2CCN(S(=O)(=O)c3cc(C(=O)O)cs3)CC2)cc1,Percent Effect,"30.3 µM, […]",15%
Cn1cc(C(=O)N2CC[C@@H]3[C@@H]2CCN3c2ccccn2)cn1,Percent Effect,"30.3 µM, […]",28.1%
CC(=O)NCCCOc1c(C)cccc1Cl,Percent Effect,"30.3 µM, […]",16.58%
Cc1ccc(C(=O)N2CCC3(CCC(=O)N(CCN(C)C)C3)CC2)nc1,Percent Effect,"30.3 µM, […]",0.8363%
CCN1CCCC1Cn1ccc2ccc(C(=O)OC)cc2c1=O (configuration not stated),Percent Effect,"30.3 µM, […]",-29.19%
CCc1ccc2nc(NCC(O)CO)cc(C)c2c1 (configuration not stated),Percent Effect,"30.3 µM, […]",21.82%
CCc1ccc2nc(NCCOCCO)cc(C)c2c1,Percent Effect,"30.3 µM, […]",19.28%
CCc1ccc2nc(NCCCN(CCO)CCO)cc(C)c2c1,Percent Effect,"30.3 µM, […]",97.87%
CCc1ccc(CN2Cc3nccn3CC(Cn3cncn3)C2)o1.O=C(O)C(F)(F)F (configuration not stated),Percent Effect,"30.3 µM, […]",27.46%
COc1cccc(COCC(=O)N2CCC(CC(N)=O)CC2)c1,Percent Effect,"30 µM, 30.03 µM",-26.96%
Cc1c(C)n(-c2ccccn2)c2nc3c(c(N)c12)CCCCC3,Percent Effect,"30.3 µM, […]",70.72%
Cc1c(C)n(-c2ccccn2)c2nc3c(c(N)c12)CCCC3,Percent Effect,"30 µM, 30.03 µM",43.5%
Cc1c(C)n(Cc2ccccn2)c2nc3c(c(N)c12)CCCCCC3,Percent Effect,"30.3 µM, […]",8.308%
CC1CN(C)c2ccccc2CN1C(=O)c1ccc[nH]1 (configuration not stated),Percent Effect,"30 µM, 30.03 µM",18.04%
COCCn1cnc2ccc(NC(=O)c3ccc(OC)cc3)cc2c1=O,Percent Effect,"30.3 µM, […]",23.03%
Cn1ccnc1COc1ccc(COC(=O)C2CCCO2)cc1 (configuration not stated),Percent Effect,"30.3 µM, […]",-0.4672%
Cc1c(CC(C#N)C(=O)Nc2cccc(O)c2)cnn1C (configuration not stated),Percent Effect,"30.3 µM, […]",-22.11%
COc1ccc(Cl)cc1NC(=O)CN1CCc2nc(NC(C)=O)sc2C1,Percent Effect,"30.3 µM, […]",-8.893%
COC(=O)Nc1nc2c(s1)CN(C(=O)NCc1cccs1)CC2,Percent Effect,"30.3 µM, […]",-0.9773%
COc1ccc(Cl)cc1NC(=O)N1CCc2nc(NC(C)=O)sc2C1,Percent Effect,"30.3 µM, […]",55.24%
Cn1ccnc1CN1CCCN(C(=O)c2ccc(O)nc2)CC1,Percent Effect,30 µM,25.73%
Cc1nc2sccn2c1CN(CCCN(C)C)Cc1ccco1.O=C(O)CC(O)(CC(=O)O)C(=O)O,Percent Effect,"30.3 µM, […]",41.01%
CC[C@@]1(O)CCN(C(=O)CCc2cnn(C)c2)C[C@H]1O,Percent Effect,"30.3 µM, […]",28.56%
COc1ccc(C(C)NCc2nnc(C)s2)cc1F (configuration not stated),Percent Effect,"30.3 µM, […]",13.85%
COc1ccc(C(C)NCCC(N)=O)cc1F (configuration not stated),Percent Effect,"30.3 µM, […]",52.68%
COc1ccc(C(C)NCCc2ccc(NC(C)=O)cc2)cc1F (configuration not stated),Percent Effect,"30.3 µM, […]",23.19%
CCSc1cc(C(=O)NCCc2nnc(-c3ccco3)[nH]2)ccn1,Percent Effect,"30.3 µM, […]",-0.0887%
CN(CCn1nc2ccccn2c1=O)CC(=O)N(C)C1CCCCC1,Percent Effect,"30.3 µM, […]",4.76%
Cc1nc(N2CCCC2)ncc1-c1cc(O)nc(N2CCN(C)CC2)n1,Percent Effect,"30.3 µM, […]",59.07%
Cc1nc(N2CCCC2)ncc1-c1cc(O)nc(N2CCCC2)n1,Percent Effect,"30 µM, 30.03 µM",15.83%
Cc1nc(N2CCCC2)ncc1-c1cc(O)nc(N2CCCCC2)n1,Percent Effect,"30.3 µM, […]",-14.51%
CCCS(=O)(=O)NC(=O)c1sc(C2CCCC2)nc1C,Percent Effect,"30.3 µM, […]",11.93%
COCCNC(=O)C[C@@H]1COC[C@H]2CN(C(=O)c3cnccn3)C[C@@H]12,Percent Effect,"30 µM, 30.03 µM",9.909%
COCCNC(=O)C[C@@H]1COC[C@H]2CN(C(=O)COC)C[C@@H]12,Percent Effect,"30.3 µM, […]",51.2%
COCCNC(=O)C[C@@H]1COC[C@H]2CN(C(=O)C3CCOCC3)C[C@@H]12,Percent Effect,"30.3 µM, […]",11.97%
COC(=O)C(c1ccccc1)N(C)C(=O)c1ccnc(C)n1 (configuration not stated),Percent Effect,30 µM,22.67%
Cc1ccccc1-n1ccc2nc(N3CCCC3)ncc2c1=O,Percent Effect,"30.3 µM, […]",13.99%
CS(=O)(=O)CC(=O)N(CCN1CCOCC1)Cc1ccco1,Percent Effect,"30.3 µM, […]",-78.1%
COCCN1CCC2(CC1)CC(NCc1cncn1C)c1ccccc12.O=C(O)C(F)(F)F.O=C(O)C(F)(F)F (configuration not stated),Percent Effect,"30.3 µM, […]",17.77%
Cc1cccc(CNC2CC3(CCN(CCO)CC3)c3ccccc32)n1.O=C(O)C(F)(F)F.O=C(O)C(F)(F)F (configuration not stated),Percent Effect,"30.3 µM, […]",9.361%
COCCN1CCC2(CC1)CC(NC(=O)CN(C)C)c1ccccc1O2.O=C(O)C(F)(F)F.O=C(O)C(F)(F)F (configuration not stated),Percent Effect,"30.3 µM, […]",52.21%
Cn1cncc1CNC1CC2(CCN(CC3CC3)CC2)c2ccccc21.O=C(O)C(F)(F)F.O=C(O)C(F)(F)F (configuration not stated),Percent Effect,"30.3 µM, […]",22.11%
Cc1ccc(CNC2CC3(CCN(CCO)CC3)c3ccccc32)s1.O=C(O)C(F)(F)F.O=C(O)C(F)(F)F (configuration not stated),Percent Effect,"30.3 µM, […]",81.48%
CCC(=O)N1CCC2(CC1)CC(N1CCOCC1)c1cc(C)ccc12.O=C(O)C(F)(F)F (configuration not stated),Percent Effect,"30.3 µM, […]",12%
COCC(=O)NC1CC2(CCN(CCO)CC2)c2ccccc21.O=C(O)C(F)(F)F (configuration not stated),Percent Effect,"30.3 µM, […]",8.463%
COCCN1CCC2(CC1)CC(NC(=O)CC1CC1)c1ccccc1O2.O=C(O)C(F)(F)F (configuration not stated),Percent Effect,"30.3 µM, […]",-12.69%
COCCN1CCC2(CC1)CC(NCc1ccc(C)s1)c1ccccc12.O=C(O)C(F)(F)F.O=C(O)C(F)(F)F (configuration not stated),Percent Effect,"30.3 µM, […]",59.95%
COCCN1CCC2(CC1)CC(NC(=O)COC)c1ccccc1O2.O=C(O)C(F)(F)F (configuration not stated),Percent Effect,"30.3 µM, […]",15.07%
Cc1ccc2c(c1)C(N1CCOCC1)CC21CCNCC1 (configuration not stated),Percent Effect,"30.3 µM, […]",55.92%
Cc1ccc2c(c1)C1(CCNCC1)CC2N1CCOCC1 (configuration not stated),Percent Effect,"30.3 µM, […]",11.46%
CCn1nccc1CNC(=O)C1CCCO1 (configuration not stated),Percent Effect,"30.3 µM, […]",2.08%
CNc1oc(-c2ccc(OC)c(S(=O)(=O)N3CCCC3)c2)nc1C#N,Percent Effect,"30.3 µM, […]",16.63%
CC(=O)N1CCC2(CC1)CC(NS(C)(=O)=O)c1ccccc1O2 (configuration not stated),Percent Effect,"30.3 µM, […]",6.966%
O=C(NCc1cccs1)c1nc2c(o1)CN(c1ncccn1)C2,Percent Effect,"30.3 µM, […]",27.75%
CCn1c(CC2CCN(C(=O)c3ccnn3C)CC2)n[nH]c1=O,Percent Effect,"30.3 µM, […]",15.21%
Cc1csc(CNC(=O)NCC(O)c2cccc(Cl)c2)n1 (configuration not stated),Percent Effect,"30 µM, 30.03 µM",17.1%
CCCN(C(=O)c1csnn1)C1CCCN(Cc2ccccc2)C1 (configuration not stated),Percent Effect,"30.3 µM, […]",11.65%
COCCN1CCC2(CC1)CC(N1CCOCC1)c1ccc(C)cc12.O=C(O)C(F)(F)F.O=C(O)C(F)(F)F (configuration not stated),Percent Effect,"30.3 µM, […]",56.38%
CC(=O)N1CCC2(CC1)CC(N1CCOCC1)c1ccc(C)cc12.O=C(O)C(F)(F)F (configuration not stated),Percent Effect,"30.3 µM, […]",29.16%
COCCN1CCC2(CC1)CC(N1CCOCC1)c1cc(C)ccc12.O=C(O)C(F)(F)F.O=C(O)C(F)(F)F (configuration not stated),Percent Effect,"30.3 µM, […]",13.44%
COc1ccc(C(=O)Nc2c(C(=O)N(C)C)nn(C)c2C)cc1,Percent Effect,"30.3 µM, […]",25.81%
O=C1CC(c2ccsc2)c2snc(C(=O)O)c2N1 (configuration not stated),Percent Effect,"30.3 µM, […]",9.625%
Cc1ccc(-c2nnc(SCC(=O)O)n2-c2ccc(C)cc2)cc1,Percent Effect,"30 µM, 30.03 µM",5.804%
CNc1nc(C)cc(NC2CCCN(C3Cc4ccccc4C3)C2)n1 (configuration not stated),Percent Effect,"30.3 µM, […]",58.16%
Cc1ccc(NC2CCCN(C3Cc4ccccc4C3)C2)nn1 (configuration not stated),Percent Effect,"30.3 µM, […]",23.72%
CNc1cc(C)nc(NC2CCCN(C3Cc4ccccc4C3)C2)n1 (configuration not stated),Percent Effect,"30.3 µM, […]",32.54%
CN1CCN(C2CCN(Cc3nnc(C(C)(C)C)o3)CC2)C1=O,Percent Effect,30 µM,6.935%
COc1cc(CNCCc2nc(C)cs2)cc2c1OCCO2.Cl,Percent Effect,"30 µM, 30.03 µM",9.472%
COc1cccc(CN(C)C(C)c2ccco2)c1OCCn1ccnc1 (configuration not stated),Percent Effect,"30.3 µM, […]",23.12%
CCN(CC(=O)N(C)C)C(=O)c1ccc(-c2nc(C)cs2)cc1,Percent Effect,"30.3 µM, […]",-16.68%
CCCN(CC(=O)N(C)C)C(=O)c1ccc(-c2nc(C)cs2)cc1,Percent Effect,"30.3 µM, […]",65.78%
CCCN(CC(=O)NC)C(=O)c1ccc(-c2nc(C)cs2)cc1,Percent Effect,"30.3 µM, […]",37%
Cc1cc(C2CCCN2Cc2cc(=O)n(C)c(=O)n2C)on1 (configuration not stated),Percent Effect,"30 µM, 30.03 µM",-11.72%
COc1ccc(S(=O)(=O)NCCCc2nnc3nc(C)cc(C)n23)cc1,Percent Effect,"30.3 µM, […]",5.677%
CC(C)n1cnnc1SCCN(C)c1ccccc1,Percent Effect,"30.3 µM, […]",-1.184%
CN(C)CCN(C)C(=O)Cn1cccc2cc(-c3ccc(F)cc3)nc1-2,Percent Effect,"30.3 µM, […]",78.9%
COc1ccc(-c2cc3cccn(CC(=O)N4CCOCC4)c-3n2)cc1,Percent Effect,"30.3 µM, […]",23.65%
O=C(Cn1cccc2cc(-c3ccc(F)cc3)nc1-2)N1CCC(O)CC1,Percent Effect,"30.3 µM, […]",2.575%
CC(C)(C)c1ncc2c(n1)CN(c1cc(NCCO)nc(N)n1)C2,Percent Effect,"30.3 µM, […]",34.79%
O=C(C1CC(=O)N(c2n[nH]c3cc(Br)ccc23)C1)N1CCOCC1 (configuration not stated),Percent Effect,"30.3 µM, […]",-3.266%
CC(C)CCNC(=O)c1ccc(Cl)c(NS(C)(=O)=O)c1,Percent Effect,"30.3 µM, […]",6.444%
O=C(Cc1ccsc1)N1C[C@@H]2CN(Cc3ccoc3)CCO[C@@H]2C1.O=C(O)C(F)(F)F,Percent Effect,"30 µM, 30.03 µM",9.64%
COCCN(C)C(=O)c1ccc(OC)cc1O,Percent Effect,"30 µM, 30.03 µM",-17.55%
COCCCNC(=O)CN(C)C(=O)c1ccc(OC)cc1O,Percent Effect,30 µM,24.99%
COc1ccc(OCCN(C)C(=O)c2ccc(OC)cc2O)cc1,Percent Effect,"30.3 µM, […]",55.32%
CCN(C)C(=O)CN1CCC(c2cc(N3CCOCC3)nc(C)n2)CC1,Percent Effect,"30.3 µM, […]",-1.668%
